Experimental data taken from PubChem BioAssay (NCATS).
Results filed as inconclusive are left out. Entries that show only a call come without a potency. Activity calls are given as the source filed them. The call rests on the fitted dose curve; in most records, active means well fitted inhibition curve with a large enough effect; inconclusive means small, poorly fitted or top-dose-only effect; inactive means no such curve, though single readings can be large or run the other way.

Each molecule was assayed against Cytochrome P450 3A7 (Homo sapiens) (UniProt P24462) (assay: Cytochrome P450 family 3 subfamily A member 7 (CYP3A7) small molecule antagonists: luciferase biochemical qHTS assay (AID 1963596; further: nearly all actives have a fitted effect of over 40% in size)). Conditions: P450-Glo CYP3A7 enzyme luminescence, 1 h; series mostly up to 57.4 µM.
Excerpt: National Center for Advancing Translational Sciences [NCATS] Assay Overview: Cytochrome P450 (CYP) enzymes are membrane-bound hemeproteins that play a key role in metabolism of drugs and xenobiotics. The CYP3A subfamily is the most abundant, representing 30% of the total adult hepatic CYP content, whereas CYP3A7 is found predominantly in human fetal liver and accounts up to 50% of the total fetal hepatic CYP content. Testing the effect of chemicals on CYP isozymes is useful to minimize the adverse drug reactions and toxicities in the drug development process. Chemicals were tested for their effect on CYP enzyme activities by using P450-Glo (TM) screening systems (Promega Corporation, Madison, WI). These systems provide a luminescent method containing proluciferin substrates and are converted to luciferin products by CYP isozymes. The luciferin products formed are detected with a luciferin detection reagent, and the amount of light produced is proportional to CYP activity. P450-Glo (TM) CYP3A7 screening system (Catalog. No. V8812) was used to detect the compounds that interfere with CYP3A7 activity. The positive control compound used for CYP3A7 assay is ketoconazole (Sigma-Aldrich, St. Louis, MO).
Assay Protocol Summary: Two ul of enzyme-substrate mix was dispensed into medium binding white/solid 1536-well plates (Greiner Bio-One North America Inc., Monroe, NC) using a Flying Reagent Dispenser (FRD, Aurora Discovery, San Diego, CA). Compounds dissolved in DMSO, and positive control (ketoconazole) were transferred to the assay plates at 23 nl using a Pintool station (Wako, San Diego, CA). The assay plates were incubated at room temperature for 10 min. Then 2 ul of NADPH regeneration solution was added to each well of the assay plates using an FRD and incubated at room temperature for 1 h. The reaction was stopped by adding 4 ul of detection reagent using an FRD and after 20 min incubation at room temperature the luminescence signal was measured using a ViewLux plate reader (Perkin Elmer, Shelton, CT). Data were expressed as relative luminescence units.
Potency means the concentration at half of the fitted maximal effect.

Chain of Cytochrome P450 3A7 (Homo sapiens) (P24462 whole entry, looked up): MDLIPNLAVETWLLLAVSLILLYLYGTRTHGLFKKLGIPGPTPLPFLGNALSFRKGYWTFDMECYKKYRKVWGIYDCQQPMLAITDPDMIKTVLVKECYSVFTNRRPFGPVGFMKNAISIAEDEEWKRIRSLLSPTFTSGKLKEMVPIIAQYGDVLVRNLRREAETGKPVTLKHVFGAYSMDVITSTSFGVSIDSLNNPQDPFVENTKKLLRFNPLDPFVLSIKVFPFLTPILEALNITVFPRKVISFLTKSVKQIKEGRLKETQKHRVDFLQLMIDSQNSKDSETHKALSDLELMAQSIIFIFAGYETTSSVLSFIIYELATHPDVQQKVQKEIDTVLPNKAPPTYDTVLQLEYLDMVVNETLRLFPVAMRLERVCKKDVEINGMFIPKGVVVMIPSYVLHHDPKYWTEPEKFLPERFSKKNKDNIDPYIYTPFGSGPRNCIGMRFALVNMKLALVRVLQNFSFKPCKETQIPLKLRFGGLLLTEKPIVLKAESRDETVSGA

| Structure (SMILES) | Potency | activity change, negative = inhibition |
| --- | --- | --- |
| CC1(C)[C@H](C(=O)O)N2C(=O)C[C@H]2S1(=O)=O | inactive |  |
| CN(C)C(=O)NC1CCC(CCN2CCN(c3cccc(Cl)c3Cl)CC2)CC1 (stereo not given) | inactive |  |
| COCC(=O)N1CCc2cc(-c3csc(NC(=O)c4cc(OC)cc(OC)c4)n3)ccc21 | inactive |  |
| COc1cc2c(cc1OC(C)C)[C@H](c1ccc(Cl)cc1)N(c1ccc(N(C)CC3CCC(N4CCN(C)C(=O)C4)CC3)cc1)C(=O)C2 (stereo not given in full) | inactive |  |
| O=C(O)Cc1ccc(-c2ccccc2)cc1 | inactive |  |
| O=[N+]([O-])c1cn2c(n1)OC[C@@H](OCc1ccc(-c3ccc(OC(F)(F)F)cc3)nc1)C2 | inactive |  |
| Oc1ccc(C2(c3ccccc3F)CCC(F)(F)CC2)cc1 | 5.01 µM (active) |  |
| O=C(O)CC1CCC(c2ccc(NC(=O)c3nnc(Nc4ccc(F)c(F)c4)o3)cc2)CC1 (stereo not given) | inactive |  |
| O=C(CCCCC(=O)Nc1c(I)cc(I)c(C(=O)O)c1I)Nc1c(I)cc(I)c(C(=O)O)c1I | inactive |  |
| CC(C)(C)NCCCNC(=O)c1cccc(Br)c1 | inactive |  |
| Cc1c(N)cccc1C(F)(F)F | inactive |  |
| CC(=O)Nc1ccc(OCC(O)CNC(C)C)cc1 (stereo not given) | inactive |  |
| COc1ccc(C(=O)NCc2ccc(OCCN(C)C)cc2)cc1OC | inactive |  |
| Cc1cccc(C)c1OCC(C)N (stereo not given) | inactive |  |
| Nc1ccncc1N | inactive |  |
| O=C(NCC1CCN(Cc2cccc(Cl)c2)CC1)[C@@H]1CCCN(c2ncnc3c2nc2n3CCCC2)C1 | inactive |  |
| Cc1nc(C#Cc2ccnc(Cl)c2)c(C)n1-c1ccc(F)cc1 | inactive |  |
| Cc1cc2sc(NC(=O)Cc3ccccc3)nc2cc1Cl | inactive |  |
| N[C@@H](CCC(=O)N[C@@H](CS)C(=O)NCC(=O)O)C(=O)O | inactive |  |
| Nc1ccc(S(=O)(=O)Nc2ncccn2)cc1 | inactive |  |

| Structure (SMILES) | Potency | activity change, negative = inhibition |
| --- | --- | --- |
| COc1cc(C(=O)NC2CCN(C)CC2)ccc1Nc1ncc2c(n1)N(C1CCCC1)CC(F)(F)C(=O)N2C | inactive |  |
| COc1ccc(CCCN2CCC(COC(c3ccccc3)c3ccccc3)CC2)cc1 | inactive |  |
| COc1ccc(C=CC(=O)Nc2ccccc2C(=O)O)cc1OC | inactive |  |
| CC[C@H]1OC(=O)C[C@@H](O)[C@H](C)[C@@H](O[C@@H]2O[C@H](C)[C@@H](O[C@H]3C[C@@](C)(O)[C@@H](O)[C@H](C)O3)[C@H](N(C)C)[C@H]2O)[C@@H](CC=O)C[C@@H](C)C(=O)/C=C/C(C)=C/[C@@H]1CO[C@@H]1O[C@H](C)[C@@H](O)[C@@H](OC)[C@H]1OC | inactive |  |
| CC(C(=O)O)c1ccc(C(=O)c2cccs2)cc1 (stereo not given) | inactive |  |
| Cc1c(C(=O)NCCO)[n+](=O)c2ccccc2n1[O-] | inactive |  |
| COc1ccc(OC)c(C(O)CNC(=O)CN)c1 (stereo not given) | inactive |  |
| COC(=O)C1=C(C)NC(C)=C(C(=O)OCCN2CCN(C(c3ccccc3)c3ccccc3)CC2)C1c1cccc([N+](=O)[O-])c1 (stereo not given) | inactive |  |
| O=C(NN1CCCC1)NS(=O)(=O)c1ccc(Cl)cc1 | inactive |  |
| CNC[C@H](O)c1cccc(O)c1 | inactive |  |
| O=C(Nc1ccccc1C(=O)Nc1ccc(CCO)cc1)c1ccc([N+](=O)[O-])cc1 | inactive |  |
| COc1ccc(C#Cc2ccc(C(=O)N3CCC[C@@H](O)C3)c(F)c2)cc1 | inactive |  |
| COc1cccc(OC)c1-c1nc(C(=O)N[C@@H](CC(C)C)C(=O)O)cn1-c1ccnc2cc(Cl)ccc12 | inactive |  |
| Cc1cc(C(C)Nc2ccccc2C(=O)O)c2nc(N3CCOCC3)cc(=O)n2c1 (stereo not given) | inactive |  |
| COC(=O)c1ccc(N2CCN(C)CC2)c(NC(=O)c2cccc(OC)c2)c1 | inactive |  |
| NCCS | inactive |  |
| OCC(CO)N[C@H]1C[C@](O)(CO)[C@@H](O)[C@H](O)[C@H]1O | inactive |  |
| Nc1nc(N)c2nc(CNc3ccc(C(=O)N[C@@H](CCC(=O)O)C(=O)O)cc3)cnc2n1 | inactive |  |
| CNC1CN(c2ccc3c(=O)c(C(=O)O)cn(-c4nccs4)c3n2)CC1OC (stereo not given) |  | 23% [at 11.5 µM] (inactive) |
| C[C@@H](C(=O)O)c1ccc(-c2ccccc2)c(F)c1 | inactive |  |
